Drawing on PubChem BioAssay (NCI), this text covers growth inhibition for 19 compounds.

“And” between values parts separate entries of the source, which are not always exact repeats. Equal entries are not always repeated. The panel holds about 79,000 compounds, 15% with a hit somewhere; the sample as a whole holds those more often. Values without a mark were called inactive. The source made the active and inactive calls. Cut-off read from the data, not from the text of the source: active = growth inhibition above about 70%; inactive = the rest.

Assay [1] is described as follows: NCI Yeast Anticancer Drug Screen. Data for the rad50 strain (AID 155).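 Note: 0% = growth of vehicle-only cultures of the same strain.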 The note with it: S. cerevisiae rad50 strain growth inhibition; at 50.0 µM; hits give high values. In a few lines: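 Genetically altered yeast (DNA repair pathway); compound treatment; growth inhibition vs vehicle ctrl.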
Assay [2] can be described thus: NCI Yeast Anticancer Drug Screen. Data for the mec2-1 strain (AID 157). The note with it: S. cerevisiae mec2-1 strain, at 50.0 µM, hits give high values. In outline:
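Growth inhibition is read against vehicle-treated controls after compound exposure of the mec2-1 yeast strain, which is defective in DNA damage repair or cell cycle control.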

Assay [3] in a line: NCI Yeast Anticancer Drug Screen. Data for the sgs1 mgt1 strain (AID 161).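 Note: 0% = growth of cultures given vehicle only.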 As to conditions: S. cerevisiae sgs1 mgt1 strain, at 50.0 µM, hits give high values. In a few lines:
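Compounds are added to genetically altered yeast, and growth is compared with cultures given vehicle alone to give percent inhibition.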

Assay [4] can be described thus: NCI Yeast Anticancer Drug Screen. Data for the cln2 rad14 strain (AID 165).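 Note: 0% = growth equal to vehicle treated cultures.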 As to conditions: S. cerevisiae cln2 rad14 strain, at 50.0 µM, hits give high values. In outline: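 Growth inhibition, relative to vehicle-treated controls, is the read-out. The test organism is a yeast strain with defined genetic alterations, cln2 rad14.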
Assay [5] can be described thus: NCI Yeast Anticancer Drug Screen. Data for the bub3 strain (AID 167). The note with it: S. cerevisiae bub3 mutant strain, at 50.0 µM, hits give high values. In a few lines:
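Yeast carrying a defined mutation is treated with each compound, and growth is compared with that of vehicle-exposed cells to give inhibition.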

Assay [6] is described as follows: NCI Yeast Anticancer Drug Screen. Data for the mlh1 rad18 strain (AID 175). The note with it: S. cerevisiae mlh1 rad18 strain growth inhibition; at 50.0 µM; hits give high values. In outline:
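Cells of a genetically altered yeast strain, deficient in DNA damage repair, were treated with compound. Their growth was then compared with that of vehicle-treated cultures to give inhibition.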

As for `O=[As](O)(O)c1ccc2nc3cc([As](=O)(O)O)ccc3nc2c1`, the growth inhibition in assay [1] was -11.1%; in assay [2], -3%; in assay [3], -20.4%; in assay [4], 3.8%; in assay [5], 2.35%; in assay [6], -30.9%.
With `Nc1ccc([N+](=O)[O-])cc1Cl`, the growth inhibition is 11.8% in assay [1]; -7.3% in assay [2]; 45.2% in assay [3]; 19% in assay [4]; 12.9% in assay [5]; 34% in assay [6].
As to `Clc1cc[c]([Pb]([Cl])([Cl])[c]2ccc(Cl)cc2)cc1`, the growth inhibition in assay [1] is 22.9%; in assay [2], 17%; in assay [3], 27.9%; in assay [4], 52.2%; in assay [5], 36.5%; in assay [6], 13.7%.
Regarding `CC(NC1=NCCO1)c1ccco1` (centres undefined), the growth inhibition was 4.45% in assay [1]; 9.15% in assay [2]; 13.2% in assay [3]; 30% in assay [4]; 6.7% in assay [5]; -75.8% in assay [6].
For `ClCCN(CCCl)c1ccc(/C=N/N2CCN(/N=C/c3ccc(N(CCCl)CCCl)cc3)CC2)cc1`, the growth inhibition in assay [1] was 7.85%; in assay [2], -2.9%; in assay [3] it was 21.9%; in assay [4] it was 7.85%; in assay [5], -11.1%; in assay [6], -1.25%.
As to `CCCCCCNC(=O)C(C)Br` (centres undefined), the growth inhibition in assay [1] is -7.35%; in assay [2] it was 4.9%; in assay [3] it was -0.55%; in assay [4], -12.4%; in assay [5], 9.95%; in assay [6], 1.85%.
`C1CC[N-]CC1.CC(=N\O)/C(C)=N/O.CC(=N\O)/C(C)=N/O.[CH2-]c1ccccc1.[Co+2]`: the growth inhibition in assay [1] was -3.75%; in assay [2], -0.9%; in assay [3], -13.4%; in assay [4], -36%; in assay [5], 16.4%; in assay [6], -4.5%.
For the compound `Cc1cc(S(=O)(=O)[O-])ccc1-n1nc(C)[c-](N=Nc2cc(S(=O)(=O)[O-])ccc2C(=O)[O-])c1=O.[Cr+3].[Na+].[OH-]` (centres undefined), the growth inhibition in assay [1] is -19.4%; in assay [2], -30.5%; in assay [3], -11.6%; in assay [4], -35.4%; in assay [5], -16.3%; in assay [6], -17.1%.
In the case of `N[C@H](Cc1ccc2oc3cc(=O)c4ccccc4c-3nc2c1)C(=O)O`, the growth inhibition in assay [1] was 20.8%; in assay [2], 33.4%; in assay [3], 24.7%; in assay [4], 15.1%; in assay [5], 35.5%; in assay [6] it was 39.2%.
With `CN(C)P(=O)(N(C)C)N1CCCCCC1`, the growth inhibition in assay [1] is -8.2%; in assay [2], -21.6%; in assay [3], 0%; in assay [4], -18.4%; in assay [5], 3.4%; in assay [6], -10.6%.
For `CC(NC(=O)C(c1ccccc1)c1ccccc1)C(=O)O` (centres undefined), the growth inhibition in assay [1] was 2.35%; in assay [2], 12.6%; in assay [3], -1.5%; in assay [4], -17.2%; in assay [5], 1.4%; in assay [6] it was 14.9%.
For the compound `CN1c2ccccc2NP1(=S)c1ccccc1` (centres undefined), the growth inhibition in assay [1] was 69.5%; in assay [2], 80% (active); in assay [3], 95.2% (active); in assay [4] it was 40.5%; in assay [5] it was 55.9%; in assay [6], 83.2% (active).
For `CCCC1(CCS)C(=O)NC(=O)NC1=O`, the growth inhibition was -12.9% in assay [1]; -33.7% in assay [2]; -13.3% in assay [3]; 5.25% in assay [4]; 2.3% in assay [5]; 9.15% in assay [6].
As to `Cc1ccc2ccccc2c1`, the growth inhibition in assay [1] was 3.9%; in assay [2], -14.5%; in assay [3], -6.05%; in assay [4] it was -3.05%; in assay [5], 2.4%; in assay [6] it was -7.35%.
Consider `CCOP(=O)(OCC)Oc1cc(C)c(SC)c(C)c1`, for which the growth inhibition in assay [1] is -6.45%; in assay [2] it was -24.4%; in assay [3], -0.6%; in assay [4] it was 9.25%; in assay [5], 19%; in assay [6], -16.8%.
With `COC(=O)C(Cl)CCl` (centres undefined), the growth inhibition in assay [1] is 2.45% and 39.4%; in assay [2], 15.3% and 6.15%; in assay [3], -9.05% and 16%; in assay [4], -23.2% and -34.7%; in assay [5] it was -2.3% and 15.8%; in assay [6] it was -20.8% and 25.7%.
With `CCOC(=O)C1C(=O)C(CN(CCCl)CCCl)C(=O)C(C(=O)OCC)C1c1cc(OC)c(OC)c(OC)c1` (centres undefined), the growth inhibition was 17.9% in assay [1]; -8.05% in assay [2]; 16.6% in assay [3]; -27.9% in assay [4]; 0% in assay [5]; 30.9% in assay [6].
For the compound `CC1=C(C#N)C2(CCN(C)CC2)C(C#N)=C(C)N1`, the growth inhibition is 13.3% in assay [1]; 8.75% in assay [2]; 3.05% in assay [3]; -27.9% in assay [4]; -3% in assay [5]; -4.4% in assay [6].
Consider `CN(C)c1ccc(N=Nc2cccc(C(=O)[O-])c2)cc1.CN(C)c1ccc(N=Nc2cccc(C(=O)[O-])c2)cc1.NC1CCCCC1N.[Pt+4]`, for which the growth inhibition in assay [1] was -13.4%; in assay [2], -4.05%; in assay [3] it was -18.4%; in assay [4], 1.2%; in assay [5], -28.1%; in assay [6], 36.5%.
